Test results taken from PubChem BioAssay (EPA / NIEHS).
Activity calls are given as the source filed them. The calls were made as follows: active = hit-call score of the fitted dose curve at least 0.9, where 1 is the maximum; inactive = score below 0.9.

Test: ATG_TAL_CIS: Attagene CIS-FACTORIAL HepG2 Assay for human TAL Basal Promoter (AID 2282966)
Details: HepG2 Attagene cis-factorial TAL promoter reporter; actives raise or lower the signal
Method: ATG_CIS is a cell-based, multiplexed-readout assay that uses HepG2, a human liver cell line, with measurements taken at 24 hours after chemical dosing in a 24-well plate.ATG_TAL_CIS is one of 52 assay component(s) measured or calculated from the ATG_CIS assay. It is designed to make measurements of mRNA induction, a form of inducible reporter, as detected with fluorescence intensity signals by Reverse transcription polymerase chain reaction (RT-PCR) and Capillary electrophoresis technology.Data from the assay component ATG_TAL_CIS was analyzed into 1 assay endpoint. This assay endpoint, ATG_TAL_CIS, was analyzed with bidirectional fitting relative to DMSO as the negative control and baseline of activity. Using a type of inducible reporter, measures of mRNA for gain or loss-of-signal activity can be used to understand the background control at the transcription factor-level as they relate to the gene . Furthermore, this assay endpoint can be referred to as a secondary readout, because this assay has produced multiple assay endpoints where this one serves a background control function. To generalize the intended target to other relatable targets, this assay endpoint is annotated to the background measurement intended target family, where the subfamily is internal marker.
Human liver HepG2 cells are transiently transfected with multiple reporter transcription units (MRTUs) in 6-well plates using FuGene 6 reagent (Roche; 3 ml FuGene/1 mg DNA). The MRTU constructs are regulated by a cis-regulating element (promoter). […] A major difference between the CIS and TRANS system is that in CIS activities of endogenous TFs are measured, whereas the TRANS assay evaluates changes in activities of exogenous, chimeric NR-Gal4 proteins. […] At the end of 24 hour incubation, total RNA was isolated using TriZol reagent (Invitrogen). The isolated RNA is then reverse-transcribed using oligo(dT) primer and Mo-MLV reverse transcriptase (Invitrogen) with DNAse I (Ambion) treatment for 30 min. The one-tenth of the produced cDNA was amplified by PCR using Taq DNA polymerase (Invitrogen) and two reporter sequence-specific primers. The PCR products were fluorescently labeled by primer extension with 6-arboxyfluorescein (6-FAM) 5'-labeled reporter sequence-specific primer (2 min at 95 C, 20 s at 68 C and 10 min at 72 C) and these products were digested with 5U of HpaI (New England Biolabs) for 2h at 37 C. The fragments were purified using Qiaquick PCR columns (Qiagen), analyzed on an ABI 3130xL genetic analyzer (Applied Biosystems) with peak positions identified by using a set of X-rhodamine (ROX)-labeled MapMarker1000 molecular weight standards (BioVentures). The raw capillary electrophoresis data was processed using Attagraph software (Attagene).

SMILES	outcome	AC50
CNC(C)=O	inactive	–
NC(N)=O	inactive	–
COc1cc(C(C)C)c2c(c1)S(=O)(=O)N(COc1cc(=O)n3cccc(OCCN4CCCCC4)c3n1)C2=O	inactive	–
CC[C@H](C)C(=O)O[C@H]1C[C@H](O)C=C2C=C[C@H](C)[C@H](CC[C@@H](O)C[C@@H](O)CC(=O)O)[C@H]21	inactive	–
CCCCOC(=O)c1ccccc1	inactive	–
NCC(F)(F)C(F)(F)C(F)(F)C(F)(F)F	inactive	–
C[C@@H](Oc1ccc(CNC(=O)c2cccnc2Oc2ccc3c(c2)OCO3)c(F)c1)C(=O)O	inactive	–
CCCCC(CC)C(=O)OCCOCCOCCOC(=O)C(CC)CCCC (stereo not given)	inactive	–
CCCCN1C(=O)[C@@H]([C@H](O)C2CCCCC2)NC(=O)C12CCN(Cc1ccc(Oc3ccc(C(=O)O)cc3)cc1)CC2	–	21.9 µM (active)
O=C(NO)C1(NS(=O)(=O)c2ccc(Oc3ccc(F)cc3)cc2)CCOCC1	inactive	–
CC(=O)c1ccccc1	inactive	–
CCCCCCCC/C=C\CCCCCCCC(=O)OC[C@@H](O)[C@H]1OC[C@H](O)[C@H]1O	inactive	–
Cc1ccc(S(=O)(=O)NC(=O)NN2CCCCCC2)cc1	inactive	–
OCCOCCOCCO	inactive	–
c1ccc2ncccc2c1	inactive	–
O=C1CN(N=Cc2ccc([N+](=O)[O-])o2)C(=O)N1	inactive	–
O=C(O)[C@H](O)[C@@H](O)C(=O)O	inactive	–
CC(C)C(=O)Nc1ccc([N+](=O)[O-])c(C(F)(F)F)c1	inactive	–
OC[C@H]1O[C@@](CO)(O[C@H]2O[C@H](CO)[C@@H](O)[C@H](O)[C@H]2O)[C@@H](O)[C@@H]1O	inactive	–
C[Si](C)(C)C(F)(F)C(F)(F)C(F)(F)F	inactive	–

SMILES	outcome	AC50
COc1cc2c(c(OC)c1OC)-c1ccc(OC)c(=O)cc1[C@@H](NC(C)=O)CC2	inactive	–
CC(C)CC(C)O (stereo not given)	inactive	–
O=C(O)c1ccc2c(c1)nc(C(=O)NC1CCN(C3CC3)CC1)n2Cc1cc(-c2ccc(Cl)s2)on1	inactive	–
O=C(O)c1cccc(C[C@@H]2COc3ccc(OCc4nc5cc(F)ccc5s4)cc3[C@@H]2O)c1	inactive	–
CCCCCCOC(=O)CC(CC(=O)OCCCCCC)(OC(=O)CCC)C(=O)OCCCCCC	inactive	–
c1ccc2c(c1)-c1cccc3c1c-2cc1ccccc13	inactive	–
CCCCCCCCCC	inactive	–
NNC(=O)c1ccncc1	inactive	–
OCC(CO)(CO)CO	inactive	–
CCCCCCCCN(C)C	inactive	–
O=C(O)c1cccc(C(=O)O)c1	inactive	–
S=P(N1CC1)(N1CC1)N1CC1	inactive	–
Cn1c(=O)c2[nH]cnc2n(C)c1=O	inactive	–
C[C@]12C=CC(=O)C=C1CC[C@H]1[C@@H]3C[C@@H](O)[C@](O)(C(=O)CO)[C@@]3(C)C[C@H](O)[C@@]12F	inactive	–
FC(F)=C(F)C(F)(F)C(F)(F)C(F)(F)C(F)(F)C(F)(F)C(F)(F)F	inactive	–
Cc1cccc(O)c1C	inactive	–
O=c1[nH]cnc2c1ncn2[C@H]1CC[C@@H](CO)O1	inactive	–
OC(CCl)CCl	inactive	–
Cc1nccn1-c1ccc(Sc2cccc(C3(C(N)=O)CCOCC3)c2)cc1	–	6.43 µM (active)
CCCc1ccccc1	inactive	–
